Experimental data as given in PubChem BioAssay (Tox21).
Calls of active or inactive are those of the source. Calls follow the shape of the full dose curve.

biological target: Muscarinic acetylcholine receptor M1 (Homo sapiens) (UniProt P11229); test: Cholinergic receptor muscarinic 1 (CHRM1) small molecule agonists, cell-based qHTS assay (AID 1963589); conditions: CHRM1-CHO cells, agonist mode, calcium flux fluorescence; series mostly up to 76.8 µM; activation: at the top concentration; also: nearly all actives have a fitted effect of over 35% in size
Description: National Center for Advancing Translational Sciences [NCATS]
Division of Preclinical Innovation [DPI]
U.S. Environmental Protection Agency [EPA]
National Institutes of Environmental Health Sciences [NIEHS]
National Toxicology Program [NTP]
U.S. Food and Drug Administration [FDA]
The CHRM1 is a muscarinic receptor. This receptor plays a crucial role in learning and memory processes and has long been identified as a promising therapeutic target for the improvement of cognitive decline in Alzheimer's disease (AD). The CHRM1-CHO cell line stably expressing human muscarinic acetylcholine receptor M1 (CHRM1) can be used for screening agonists and antagonists of interactions between CHRM1 and its ligands. The CHRM1-CHO Calcium Flux Assay is a homogeneous fluorescence-based assay for detecting the intracellular calcium level using FDSS kinetic plate reader system.
CHRM1-CHO cells were dispensed at 1000 cells/3uL/well in 1536-well black-clear bottom plates using a Multidrop Dispenser. After the assay plates were incubated at a 37 C/5% CO2 incubator for 18 h, 3 uL of Dye Loading Buffer was transferred to the assay plate by a Flying Reagent Dispenser. The assay plates were incubated at 37 C for 1h. For agonist mode, 23 nL of compounds dissolved in DMSO, positive controls or DMSO only was transferred to the assay plate by a pin tool. […] Each test compound was measured at 15 concentrations in three independent runs.
% is scaled to controls: 0 for no effect and ±100 for the full control effect; potency is read from the fitted curve at half-maximal effect.

Muscarinic acetylcholine receptor M1 (Homo sapiens), sequence (P11229 whole entry, looked up): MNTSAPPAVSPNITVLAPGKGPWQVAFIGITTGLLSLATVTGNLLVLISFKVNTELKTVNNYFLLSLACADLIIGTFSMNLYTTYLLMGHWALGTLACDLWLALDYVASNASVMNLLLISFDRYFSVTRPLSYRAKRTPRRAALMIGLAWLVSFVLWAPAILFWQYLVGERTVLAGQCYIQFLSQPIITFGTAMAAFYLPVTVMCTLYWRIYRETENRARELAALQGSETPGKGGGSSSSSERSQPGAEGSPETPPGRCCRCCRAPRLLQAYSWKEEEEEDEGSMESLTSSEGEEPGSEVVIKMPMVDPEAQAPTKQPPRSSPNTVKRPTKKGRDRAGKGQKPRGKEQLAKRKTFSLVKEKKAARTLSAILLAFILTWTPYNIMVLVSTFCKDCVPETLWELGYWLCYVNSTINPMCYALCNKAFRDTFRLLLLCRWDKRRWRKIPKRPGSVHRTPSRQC

Compound | activation | Potency
O=CC(Br)(Br)Br | 1.09% (inactive) | –
NC(=O)C(Cl)(Cl)Cl | -0.154% (inactive) | –
CC(C)(C)N(NC(=O)c1ccc(Cl)cc1)C(=O)c1ccccc1 | -0.599% (inactive) | –
FC(F)OC(F)(F)C(F)Cl (stereo not given) | 0.0877% (inactive) | –
CC(C)CC(C)N (stereo not given) | 0.222% (inactive) | –
COc1nn(CSP(=S)(OC)OC)c(=O)s1 | -3.86% (inactive) | –
N#C/C(N)=C(/N)C#N | -0.871% (inactive) | –
CCC(=O)c1ccc(Cl)cc1 | -0.0021% (inactive) | –
ClC1=C(Cl)[C@]2(Cl)[C@@H]3[C@@H](Cl)[C@H]4O[C@H]4[C@@H]3C1(Cl)C2(Cl)Cl | 0.133% (inactive) | –
Cc1ccc(O)cc1C | – | inactive
OC(c1ccc(Cl)cc1)(c1ccc(Cl)cc1)c1cccnc1 | 1.03% (inactive) | –
O=C(O)COc1ccc(Cl)cc1 | 0.263% (inactive) | –
CCOP(=S)(Oc1cnc(C(C)(C)C)nc1)OC(C)C (stereo not given) | 2.25% (inactive) | –
CCOC(=O)CCl | -1.51% (inactive) | –
OC(c1ccc(Cl)cc1)(c1ccc(Cl)cc1)C(Cl)(Cl)Cl | 11.7% (inactive) | –
C=C(C)CN(CC)c1c([N+](=O)[O-])cc(C(F)(F)F)cc1[N+](=O)[O-] | -0.386% (inactive) | –
ClC(Br)Br | -0.292% (inactive) | –
CN1CCC(O)(c2ccc(F)cc2)C(C(=O)c2ccc(F)cc2)C1 (stereo not given) | -0.919% [at 35.3 µM] (inactive) | –
ClC1=C(Cl)C2(Cl)C(CBr)CC1(Cl)C2(Cl)Cl (stereo not given) | – | inactive
N#CN=C1SCCN1Cc1ccc(Cl)nc1 | -0.558% (inactive) | –

Compound | activation | Potency
CCCN1CCC[C@@H]2Cc3[nH]ncc3C[C@H]21 | -0.698% [at 35.3 µM] (inactive) | –
O=C1CCCCC1Cl (stereo not given) | 0.133% (inactive) | –
FC(F)(F)c1cccc(C2=CCN(CCc3ccc4ccccc4c3)CC2)c1 | 5.76% [at 35.3 µM] (inactive) | –
CC1(C)CC/C(=C/c2ccc(Cl)cc2)C1(O)Cn1cncn1 (stereo not given) | 8.89% (inactive) | –
OP(O)c1ccccc1 | 0.362% (inactive) | –
CCOc1nc(C(Cl)(Cl)Cl)ns1 | -0.994% (inactive) | –
Cc1ccc2ccccc2c1C | – | inactive
CCOP(=S)(Oc1ccc([N+](=O)[O-])cc1)c1ccccc1 (stereo not given) | -1.15% (inactive) | –
Oc1ccc([C@H]2CNCc3c2ccc(O)c3O)cc1O | -0.317% [at 35.3 µM] (inactive) | –
Cc1ccc([N+](=O)[O-])[c]2c1[O][Hg]2 | – | 23.9 µM (active)
O=C1C=CC(=O)c2ccccc21 | 11.6% (inactive) | –
O=[N+]([O-])c1ccc2c3c(cccc13)CC2 | -0.319% (inactive) | –
Cc1cc(Cl)ccc1O[C@H](C)C(=O)O | -0.363% (inactive) | –
NCCc1cc(O)c(O)cc1O | -0.531% [at 35.3 µM] (inactive) | –
CCCCC(CC)COP(=O)(Oc1ccccc1)Oc1ccccc1 (stereo not given) | 0.144% (inactive) | –
CC(=O)c1cc2c(cc1C)C(C)(C)C(C)CC2(C)C (stereo not given) | -0.0886% (inactive) | –
O=[N+]([O-])c1cc(Cl)c(Cl)cc1Cl | -1.15% (inactive) | –
C=CC(C)(CCC=C(C)C)OC(=O)c1ccccc1N (stereo not given) | -0.19% (inactive) | –
O=C(Nc1ccc2[nH]ccc2c1)c1cc2cc(F)ccc2n1Cc1cccc(F)c1 | 0.333% (inactive) | –
CCC1(c2ccccc2)C(=O)N(COC)C(=O)N(COC)C1=O | -0.356% [at 35.3 µM] (inactive) | –
